Screening data from PubChem BioAssay.
Shiga inhibitor – blocks Shiga toxin action in Vero cells. Vero cells, Shiga toxin protein synthesis inhibition reporter. inhibition, % at 38.7 µM. 9.2% of 290,000 active. AID 2315; in the data active = inhibition mostly above about 28%, no sharp cut-off; inactive = mostly below about 43%; note: 0% is about no effect
Sm TGR block – S. mansoni TGR enzyme inhibition. Potency, µM (series often up to 114 µM), for inactives: at the top dose activity change, negative = inhibition, most hits filed as inhibitors. AID 485364. purified TGR, DTNB reduction, TNB absorbance 405 nm. Q962Y6. 3% of 360,000 active; note: potency is the fitted concentration of half-maximal effect; % is set by controls: 0 for no effect and ±100 for the full control effect; nearly all actives have a fitted effect of over 60% in size
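Kinetic colorimetric format: TGR-catalysed, NADPH-driven DTNB reduction monitored via TNB absorbance. Enzyme dispensed at 20 nM; compound exposure 15 min at room temperature before reaction start.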
Tb PYK inh – T. brucei pyruvate kinase inhibition; Potency, µM (series often up to 76.8 µM), for the others: at the top dose activity, negative = inhibition, actives largely listed as inhibitors; 0.12% of 410,000 active; TbPYK enzyme, Kinase-Glo Plus ATP luminescence, 45 min; note: potency is the fitted concentration of half-maximal effect; % is set by controls: 0 for no effect and ±100 for the full control effect; nearly all actives have a fitted effect of over 50% in size
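Assay buffer: 50 mM TEA pH 7.2, 100 mM KCl, 10 mM MgCl2, 0.05% BSA, 0.01% Tween-20. Pyruvate kinase from T. brucei plus substrate met compound, then ADP (130 uM final). Luminescence was read post 45 min RT.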
CHX counter – affects cycloheximide protein synthesis inhibition readout, counter-screen; cell reporter, cycloheximide protein synthesis inhibition counterscreen; max response, %; 12% of 300,000 active; AID 2314; in the data active = max response mostly above about 13%, no sharp cut-off; inactive = mostly below about 14%; note: read at 38.3 µM for the half of the compounds with a filed dose; 0% is about no effect
Giardia FBPA inh – Giardia lamblia aldolase inhibition; 0.71% of 290,000 active; AID 2451; purified Giardia FBPA; A8B2U2; Potency, µM (series often up to 59.6 µM), without a hit: top-dose activity, negative = inhibition, actives largely listed as inhibitors; note: potency is the fitted concentration of half-maximal effect; % is set by controls: 0 for no effect and ±100 for the full control effect; nearly all actives have a fitted effect of over 55% in size
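Giardia FBPA (40 nM reagent) was preincubated 10 min at RT with compound (up to 57.5 uM final), then substrate plus GAPDH/TPI/NAD/arsenate coupling system with diaphorase/resazurin was added; resorufin fluorescence (525/598 nm) was read after 20 min.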
LmPK inh – blocks Leishmania mexicana pyruvate kinase activity. Potency, µM (highest dose often 57.5 µM), inactives show at the top dose activity change, negative = inhibition, most hits filed as inhibitors. purified LmPK, Kinase-Glo ATP luminescence, 1 h. 0.37% of 290,000 active. Q27686; note: potency is the fitted concentration of half-maximal effect; % is set by controls: 0 for no effect and ±100 for the full control effect
Target sequence (Q27686 whole entry, looked up): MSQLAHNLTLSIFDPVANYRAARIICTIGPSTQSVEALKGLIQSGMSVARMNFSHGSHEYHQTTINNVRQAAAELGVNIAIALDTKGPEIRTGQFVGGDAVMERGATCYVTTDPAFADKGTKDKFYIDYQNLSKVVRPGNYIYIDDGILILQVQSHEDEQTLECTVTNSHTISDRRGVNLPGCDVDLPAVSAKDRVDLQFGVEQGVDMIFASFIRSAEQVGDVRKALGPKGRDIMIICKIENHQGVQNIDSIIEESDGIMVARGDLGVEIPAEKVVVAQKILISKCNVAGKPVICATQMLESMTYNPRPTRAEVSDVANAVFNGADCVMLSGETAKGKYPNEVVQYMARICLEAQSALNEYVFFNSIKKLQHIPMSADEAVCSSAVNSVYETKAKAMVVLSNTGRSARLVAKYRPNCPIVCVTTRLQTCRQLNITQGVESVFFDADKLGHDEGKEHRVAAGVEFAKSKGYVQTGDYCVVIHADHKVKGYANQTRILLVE
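In 50 mM imidazole pH 7.2 with 7 mM MgCl2, LmPK (0.1 nM) turned over PEP (0.5 mM) and ADP (0.1 mM) for 1 h at room temperature. Luciferase read-out of ATP.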
Active calls of the source: *; ? = inconclusive; . = no result given; [ ] = dose if it differs, or a comment. Many of the other results were omitted from the sample, so hits are more common in it than they were. Unless noted, calls come from the whole dose curve; as a rule, active = well fitted curve in the direction sought with a large enough effect; inconclusive = small, poorly fitted or top-dose-only effect, or another doubt; inactive = no such curve, though single readings can be large; an effect the other way counts as inactive or inconclusive.

SMILES | Shiga inhibitor | Sm TGR block | Tb PYK inh | CHX counter | Giardia FBPA inh | LmPK inh
O=C(COC(=O)C1CC1)c1c[nH]c2ccccc12 | 76* | 4% | 9% | 57* | -3% | -21%
O=C1CCC=C1[C@@H](O)CCc1ccccc1 | . | . | . | . | 1%[12.9 µM] | .
COc1ccc(CN2CCN(S(=O)(=O)c3ccc(NC(C)=O)cc3)CC2)cc1OC | -9 | 4% | 6% | 14 | -29% | 0%
COc1cccc(-n2c(/C=C\c3ccc(Cl)cc3)nc3ccccc3c2=O)c1 | . | 9% | 2% | . | . | .
COc1cc(/C=C(/C#N)c2nc3ccccc3[nH]2)ccc1OCC(=O)Nc1ccccc1C | -20 | -2% | -4% | -4 | 2% | 1%
COc1cc(/C=N/Nc2ccccc2)ccc1OC(=O)c1cccs1 | 61 | -26% | -11% | 35* | -9% | 0%
CC(CC(=O)O)Nc1ccccc1O (stereo not drawn) | 7 | . | -7% | -6 | ? | -6%
C=CCn1c(NS(=O)(=O)c2ccccc2)c(S(=O)(=O)c2ccc(C)cc2)c2nc3ccccc3nc21 | 16 | ? | -4% | 9 | 0.14µM* | 1%
COc1ccc(/C=C/C(=O)c2ccc(C)c([N+](=O)[O-])c2)cc1O | 79* | -15% | -21% | 46* | -10% | 0%
COc1ccc([C@H]2/C=C\CN(S(C)(=O)=O)[C@@H](C)C(=O)N2Cc2ccc(F)cc2)cc1 | . | . | 3% | . | . | .
CCN1C(=O)S/C(=C/c2ccsc2)C1=O | 77 | -8% | 1% | 26 | 1% | -6%
O=C(Cc1ccccc1)Nc1nc2ccccc2s1 | 49* | -12% | 3% | 26* | 0% | 4%
O=C(NCC1OCCc2ccccc21)c1ccco1 (stereo not drawn) | 34* | 32µM* | -9% | 19* | -22% | 5%
Cc1cccc(N2CCN(C(=O)c3cnn(-c4ccccc4)c3C3CCN(C(=O)OC(C)(C)C)CC3)CC2)c1C | . | 7% | -14%[15.4 µM] | . | . | .
CCCOc1ccc(CN(CCC#N)C(=S)NC(=O)c2ccccc2)cc1 | -32 | 4% | -19% | 23* | ? | -3%
O=[N+]([O-])c1ccc(-c2cnc(SCc3ccccc3Cl)[nH]2)cc1 | 58* | -20% | -37% | 28* | 1% | -2%
Clc1ccc2nc(CSc3nnc4ccccn34)cn2c1 | 92* | 7% | -13% | 38* | 0% | -8%
Cc1c(C(=O)Nc2cccc([N+](=O)[O-])c2)cnn1-c1ccccc1 | 113* | 2% | -15% | 47* | -21% | 1%
CC[C@]1(c2cccc(C)c2)C(=O)N(C(=O)OC)N1C(=O)OC | 8 | 1.8µM* | -1% | 6 | -7% | 1%
CCOc1ccc(CNC(=O)c2cnc3sc(N4CCC(C)CC4)nn3c2=O)cc1OC | . | 8% | 2% | . | . | .
CC1CCC/C(=C\Nc2ccc(C(=O)O)cc2)C1=O (stereo not drawn) | 55* | ? | -11% | 37* | -10% | 2%
CC1CC=CC2C1C(=O)N(Cc1ccccc1)C2c1ccc(C(F)(F)F)cc1 (stereo not drawn) | 5 | . | . | 8 | -4% | .
O=C(Cc1ccccc1)Nc1nc2ccccc2[nH]1 | 79* | ? | 5% | 26* | -3% | 0%
CCOC(=O)c1c(C)[nH]c(C)c1S(=O)(=O)N1CCC(C(=O)Nc2ccc(F)cc2F)CC1 | . | -1% | -3% | . | . | .
Cc1ccc(/C=C/C(=O)Nc2cccc(S(=O)(=O)N3CCOCC3)c2)o1 | 7 | 11µM* | ? | 6 | -18% | -17%
SMILES | Shiga inhibitor | Sm TGR block | Tb PYK inh | CHX counter | Giardia FBPA inh | LmPK inh
O=C(Nc1nnc(/C=C/c2ccccc2)s1)c1ccco1 | 63* | 0% | -3% | 30* | 3% | 3%
COc1cc(NC(=O)CN2C(=O)CSc3ccc(S(=O)(=O)N4CCCC4)cc32)cc(OC)c1 | 11 | -4% | 1% | 12 | 1% | 0%
O=C(N/N=C1/CCc2ccccc21)C1CC1 | 92* | -2% | 2% | 33* | -4% | -4%
CC(C)(C)NC(=O)C(c1ccncc1)N(C(=O)Cn1nnc(-c2ccc(F)cc2)n1)c1cccc(F)c1 (stereo not drawn) | 56 | -1% | -1% | 29* | 0% | 1%
CSCC[C@H](NC(=O)[C@H](CC(C)C)NC(=O)[C@H](Cc1c[nH]c2ccccc12)NC(=O)[C@H](CCC(N)=O)NC(=O)[C@@H](NC(=O)[C@H](Cc1ccccc1)NC(=O)[C@H](CC(=O)O)NC(=O)[C@H](CCC(N)=O)NC(=O)[C@H](C)NC(=O)[C@H](CCCNC(=N)N)NC(=O)[C@H](CCCNC(=N)N)NC(=O)[C@H](CO)NC(=O)[C@H](CC(=O)O)NC(=O)[C@H](CC(C)C)NC(=O)[C@H](Cc1ccc(O)cc1)NC(=O)[C@H](CCCCN)NC(=O)[C@H](CO)NC(=O)[C@H](Cc1ccc(O)cc1)NC(=O)[C@H](CC(=O)O)NC(=O)[C@H](CO)NC(=O)[C@@H](NC(=O)[C@H](Cc1ccccc1)NC(=O)[C@@H](NC(=O)CNC(=O)[C@H](CCC(N)=O)NC(=O)[C@H](CO)NC(=O)[C@@H](N)Cc1cnc[nH]1)[C@@H](C)O)[C@@H](C)O)C(C)C)C(=O)N[C@@H](CC(N)=O)C(=O)N[C@H](C(=O)O)[C@@H](C)O | -8 | . | . | 18 | 1% | .
S=c1[nH]c2ccccc2n2cccc12 | -13 | 3% | -17% | 1 | 1% | -1%
